# Reference: PubChem BioAssay (Tox21)
# Several values for one entry are separate records, joined by “and”; a condition that tells them apart may be missing. Equal values may be shown once. Records with an inconclusive call do not appear. Where a call stands in place of a potency, no number is given. Some compounds were tested as several samples or in several runs, with calls that do not always agree. Activity calls are given as the source filed them. Unless noted, the call rests on the fitted dose curve; in most records, active means well fitted curve in the direction sought with a large enough effect in the repeat runs; inconclusive means weak or mixed curves; inactive means no such curve, though single readings can be large; an effect the other way counts as inactive or inconclusive.
# How the values were obtained:
# [1] = target: Acetylcholinesterase (Homo sapiens) (UniProt P22303); assay: Acetylcholinesterase (AChE) small molecule antagonists: colormetric cell-based qHTS assay (AID 1347395; calls by dose curve; further: nearly all actives have a fitted effect of over 30% in size)
# Chain of Acetylcholinesterase (Homo sapiens) (P22303 whole entry, looked up): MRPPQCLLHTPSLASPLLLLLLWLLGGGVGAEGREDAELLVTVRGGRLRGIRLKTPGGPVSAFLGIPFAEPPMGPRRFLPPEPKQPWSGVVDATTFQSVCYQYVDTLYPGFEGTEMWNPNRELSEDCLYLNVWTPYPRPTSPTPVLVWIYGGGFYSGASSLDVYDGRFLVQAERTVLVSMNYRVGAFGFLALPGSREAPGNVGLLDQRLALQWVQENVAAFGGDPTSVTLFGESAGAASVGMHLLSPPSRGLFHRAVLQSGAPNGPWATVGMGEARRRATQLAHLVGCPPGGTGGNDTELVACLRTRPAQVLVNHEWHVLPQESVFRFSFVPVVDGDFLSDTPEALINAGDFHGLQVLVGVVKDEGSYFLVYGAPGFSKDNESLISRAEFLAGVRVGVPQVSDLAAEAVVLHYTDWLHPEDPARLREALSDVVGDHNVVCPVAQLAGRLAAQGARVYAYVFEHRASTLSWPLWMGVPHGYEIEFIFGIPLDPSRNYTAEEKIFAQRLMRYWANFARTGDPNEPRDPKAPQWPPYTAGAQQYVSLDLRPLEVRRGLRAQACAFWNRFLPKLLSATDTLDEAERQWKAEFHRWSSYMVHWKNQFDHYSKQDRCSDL
# Method in brief: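 AChE inhibition read colorimetrically via DTNB–thiocholine in SH-SY5Y cells. Compound 30 min, substrate 90 min, both 37 C.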
# [2] = target: Acetylcholinesterase (Homo sapiens) (UniProt P22303); assay: Acetylcholinesterase (AChE) small molecule antagonists: enzyme-based qHTS assay (AID 1347397; calls by dose curve; further: nearly all actives have a fitted effect of over 55% in size); settings: Potency: AChE enzyme activity inhibition
# Method in brief: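 Colorimetric DTNB readout of acetylthiocholine hydrolysis, 10 min at room temperature, after 30 min room-temperature exposure of 50 mU/mL recombinant human enzyme to compound; DMSO vehicle control.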
# [3] = target: Acetylcholinesterase (Homo sapiens) (UniProt P22303); assay: Acetylcholinesterase (AChE) small molecule antagonists: fluorescence cell-based qHTS assay (AID 1347398; calls by dose curve; further: nearly all actives have a fitted effect of over 50% in size); settings: Potency: AChE activity
# Method in brief: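 Cellular AChE activity read as thiocholine from acetylthiocholine hydrolysis, detected by Thiolite Green fluorescence at 490/520 nm after 40 min at room temperature. Compounds were pre-incubated 30 min at 37 C on adherent SH-SY5Y cells.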
# [4] = target: Acetylcholinesterase (Homo sapiens) (UniProt P22303); assay: Acetylcholinesterase (AChE) small molecule antagonists: enzyme-based qHTS assay with human liver microsomes (AID 1347399; calls by dose curve; further: nearly all actives have a fitted effect of over 60% in size); settings: Potency: qHTS inhibition
# Method in brief: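 Recombinant human AChE (50 mU/mL in the enzyme mix) and human liver microsomes (0.25 mg/mL final) were preincubated with compound and NADPH (0.25 mg/mL final) for 30 min at 37 C. Acetylthiocholine/DTNB was then added; thiocholine was read colorimetrically after 10 min at room temperature.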
# [5] = target: Cytochrome P450 2D6 (Homo sapiens) (UniProt P10635); assay: Cytochrome P450 Family 2 Subfamily D Member 6 (CYP2D6) small molecule antagonists: luciferase reporter qHTS assay (AID 1671196); further: nearly all actives have a fitted effect of over 50% in size
# Chain of Cytochrome P450 2D6 (Homo sapiens) (P10635 whole entry, looked up): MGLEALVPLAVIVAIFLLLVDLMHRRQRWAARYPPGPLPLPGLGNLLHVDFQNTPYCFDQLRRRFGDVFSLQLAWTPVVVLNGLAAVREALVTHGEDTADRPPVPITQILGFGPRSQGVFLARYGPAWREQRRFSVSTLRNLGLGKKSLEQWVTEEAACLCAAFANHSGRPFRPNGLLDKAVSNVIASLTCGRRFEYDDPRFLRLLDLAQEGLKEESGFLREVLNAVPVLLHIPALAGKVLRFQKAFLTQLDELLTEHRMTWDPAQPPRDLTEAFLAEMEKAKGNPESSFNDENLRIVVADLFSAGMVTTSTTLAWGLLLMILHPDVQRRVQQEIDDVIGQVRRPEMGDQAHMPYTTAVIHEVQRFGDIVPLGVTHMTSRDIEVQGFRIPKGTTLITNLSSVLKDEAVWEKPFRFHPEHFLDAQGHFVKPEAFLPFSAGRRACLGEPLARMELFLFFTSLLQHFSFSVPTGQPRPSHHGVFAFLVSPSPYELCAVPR
# Method in brief: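 Enzyme and proluciferin substrate were first combined with test chemical for 10 min at room temperature. Adding NADPH regeneration solution started a 1 h reaction, stopped with luciferin detection reagent and read by luminescence 20 min later.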
# [6] = target: Cytochrome P450 2C19 (Homo sapiens) (UniProt P33261); assay: Cytochrome P450 Family 2 Subfamily C Member 19 (CYP2C19) small molecule antagonists: luciferase reporter qHTS assay (AID 1671197); further: nearly all actives have a fitted effect of over 65% in size
# Chain of Cytochrome P450 2C19 (Homo sapiens) (P33261 whole entry, looked up): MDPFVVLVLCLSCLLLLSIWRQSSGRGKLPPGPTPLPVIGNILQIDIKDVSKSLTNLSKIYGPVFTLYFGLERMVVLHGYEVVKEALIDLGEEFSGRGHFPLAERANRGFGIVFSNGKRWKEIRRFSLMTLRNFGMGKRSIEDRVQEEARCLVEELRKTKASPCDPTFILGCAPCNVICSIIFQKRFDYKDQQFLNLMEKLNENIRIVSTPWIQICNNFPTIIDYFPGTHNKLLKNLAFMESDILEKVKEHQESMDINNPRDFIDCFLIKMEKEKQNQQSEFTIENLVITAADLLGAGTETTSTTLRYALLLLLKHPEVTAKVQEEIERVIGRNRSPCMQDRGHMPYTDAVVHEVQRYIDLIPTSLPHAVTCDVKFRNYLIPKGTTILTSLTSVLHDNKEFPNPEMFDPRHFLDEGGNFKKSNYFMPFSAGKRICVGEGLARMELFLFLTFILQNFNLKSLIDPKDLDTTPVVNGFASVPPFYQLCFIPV
# Method in brief: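 Luminescent readout of CYP2C19 activity: luciferin product detected 20 min after adding detection reagent. Before that, compound and enzyme-substrate mix preincubated 10 min at room temperature; NADPH-regenerating system started a 1 h, 37C reaction. Ketoconazole as positive control.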
# [7] = target: Cytochrome P450 2C9 (Homo sapiens) (UniProt P11712); assay: Cytochrome P450 Family 2 Subfamily C Member 9 (CYP2C9) small molecule antagonists: luciferase reporter qHTS assay (AID 1671198); further: nearly all actives have a fitted effect of over 50% in size
# Chain of Cytochrome P450 2C9 (Homo sapiens) (P11712 whole entry, looked up): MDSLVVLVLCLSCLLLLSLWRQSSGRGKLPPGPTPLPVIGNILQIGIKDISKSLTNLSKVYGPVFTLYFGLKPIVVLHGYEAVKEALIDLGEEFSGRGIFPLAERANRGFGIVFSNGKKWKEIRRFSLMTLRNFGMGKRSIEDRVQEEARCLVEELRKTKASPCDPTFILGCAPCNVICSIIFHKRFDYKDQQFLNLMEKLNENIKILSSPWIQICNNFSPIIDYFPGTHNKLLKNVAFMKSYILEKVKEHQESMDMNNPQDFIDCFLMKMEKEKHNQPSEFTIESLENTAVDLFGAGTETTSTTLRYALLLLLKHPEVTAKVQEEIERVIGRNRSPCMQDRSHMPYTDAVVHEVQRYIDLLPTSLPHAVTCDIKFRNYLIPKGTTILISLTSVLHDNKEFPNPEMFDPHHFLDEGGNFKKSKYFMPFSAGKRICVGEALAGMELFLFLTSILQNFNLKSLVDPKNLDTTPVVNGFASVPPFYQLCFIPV
# Method in brief: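 Enzyme-substrate mix preincubated with compound 10 min at room temperature; reaction started with NADPH regeneration solution, 1 h 37C. Luminescent luciferin product read after 20 min detection reagent.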
# [8] = target: Voltage-gated inwardly rectifying potassium channel KCNH2 (Homo sapiens) (UniProt Q12809); assay: Human Ether-a-go-go-Related Gene (hERG) channel small molecule antagonists: fluorescence cell-based qHTS assay (AID 1671200); further: nearly all actives have a fitted effect of over 50% in size
# Chain of Voltage-gated inwardly rectifying potassium channel KCNH2 (Homo sapiens) (Q12809 whole entry, looked up): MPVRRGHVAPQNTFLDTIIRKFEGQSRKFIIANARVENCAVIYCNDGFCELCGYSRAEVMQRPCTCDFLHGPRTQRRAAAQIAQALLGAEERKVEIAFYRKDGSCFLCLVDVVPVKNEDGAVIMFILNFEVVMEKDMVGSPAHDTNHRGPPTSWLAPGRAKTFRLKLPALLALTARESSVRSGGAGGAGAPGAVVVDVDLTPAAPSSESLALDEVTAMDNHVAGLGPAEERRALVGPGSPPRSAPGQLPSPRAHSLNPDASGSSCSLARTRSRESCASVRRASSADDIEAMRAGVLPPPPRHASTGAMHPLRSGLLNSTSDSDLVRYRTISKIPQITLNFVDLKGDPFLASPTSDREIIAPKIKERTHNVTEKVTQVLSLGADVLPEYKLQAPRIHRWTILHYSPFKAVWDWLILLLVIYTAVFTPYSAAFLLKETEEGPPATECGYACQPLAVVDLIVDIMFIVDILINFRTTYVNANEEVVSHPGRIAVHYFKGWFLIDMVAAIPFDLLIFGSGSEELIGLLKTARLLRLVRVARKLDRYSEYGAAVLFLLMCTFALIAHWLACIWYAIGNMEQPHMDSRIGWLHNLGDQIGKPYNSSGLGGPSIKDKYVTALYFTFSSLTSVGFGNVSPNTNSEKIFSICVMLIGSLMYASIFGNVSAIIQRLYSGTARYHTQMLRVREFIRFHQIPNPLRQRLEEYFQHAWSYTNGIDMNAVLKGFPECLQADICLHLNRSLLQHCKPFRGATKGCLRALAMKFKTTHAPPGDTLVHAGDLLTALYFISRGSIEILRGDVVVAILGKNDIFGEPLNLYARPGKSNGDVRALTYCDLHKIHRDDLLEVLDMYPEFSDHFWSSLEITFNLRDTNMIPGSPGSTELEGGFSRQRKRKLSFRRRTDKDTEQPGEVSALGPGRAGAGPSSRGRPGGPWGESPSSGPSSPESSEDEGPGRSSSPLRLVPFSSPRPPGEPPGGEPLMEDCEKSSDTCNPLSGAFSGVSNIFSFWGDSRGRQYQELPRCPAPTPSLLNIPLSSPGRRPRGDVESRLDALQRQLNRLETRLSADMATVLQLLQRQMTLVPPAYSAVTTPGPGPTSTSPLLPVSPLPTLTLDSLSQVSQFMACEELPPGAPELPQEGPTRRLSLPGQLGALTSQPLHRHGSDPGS
# Method in brief: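 Kinetic two-minute fluorescence traces, sampled at 1 s, were collected following thallium stimulus of U2OS cells (1000 per well) that had been cultured overnight at 37 C and loaded with FluxOR II.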
# [9] = target: Cytochrome P450 1A2 (Homo sapiens) (UniProt P05177); assay: Cytochrome P450 Family 1 Subfamily A Member 2 (CYP1A2) small molecule antagonists: luciferase reporter qHTS assay (AID 1671199); further: nearly all actives have a fitted effect of over 50% in size
# Chain of Cytochrome P450 1A2 (Homo sapiens) (P05177 whole entry, looked up): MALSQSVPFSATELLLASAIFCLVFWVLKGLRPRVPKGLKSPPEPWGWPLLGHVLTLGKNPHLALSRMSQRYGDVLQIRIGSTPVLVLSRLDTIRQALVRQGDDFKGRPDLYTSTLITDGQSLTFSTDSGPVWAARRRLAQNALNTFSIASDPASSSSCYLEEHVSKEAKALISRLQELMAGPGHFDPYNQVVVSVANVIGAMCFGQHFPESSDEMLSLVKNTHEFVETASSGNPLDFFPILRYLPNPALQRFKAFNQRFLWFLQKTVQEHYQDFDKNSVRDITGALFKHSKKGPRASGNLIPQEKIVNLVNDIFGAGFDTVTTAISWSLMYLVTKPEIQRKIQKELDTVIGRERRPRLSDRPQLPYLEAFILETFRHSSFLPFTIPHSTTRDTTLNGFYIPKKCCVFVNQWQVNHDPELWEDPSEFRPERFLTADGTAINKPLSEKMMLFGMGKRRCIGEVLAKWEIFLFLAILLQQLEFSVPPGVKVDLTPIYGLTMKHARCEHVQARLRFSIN
# Method in brief: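 Compounds were incubated with CYP1A2 and a luminogenic proluciferin substrate for 10 min at room temperature before the reaction was started with NADPH regeneration solution. After 1 h, detection reagent was added and light output, proportional to CYP activity, was recorded.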
# [10] = target: Cytochrome P450 3A4 (Homo sapiens) (UniProt P08684); assay: Cytochrome P450 Family 3 Subfamily A Member 4 (CYP3A4) small molecule antagonists: luciferase reporter qHTS assay (AID 1671201); further: nearly all actives have a fitted effect of over 50% in size
# Chain of Cytochrome P450 3A4 (Homo sapiens) (P08684 whole entry, looked up): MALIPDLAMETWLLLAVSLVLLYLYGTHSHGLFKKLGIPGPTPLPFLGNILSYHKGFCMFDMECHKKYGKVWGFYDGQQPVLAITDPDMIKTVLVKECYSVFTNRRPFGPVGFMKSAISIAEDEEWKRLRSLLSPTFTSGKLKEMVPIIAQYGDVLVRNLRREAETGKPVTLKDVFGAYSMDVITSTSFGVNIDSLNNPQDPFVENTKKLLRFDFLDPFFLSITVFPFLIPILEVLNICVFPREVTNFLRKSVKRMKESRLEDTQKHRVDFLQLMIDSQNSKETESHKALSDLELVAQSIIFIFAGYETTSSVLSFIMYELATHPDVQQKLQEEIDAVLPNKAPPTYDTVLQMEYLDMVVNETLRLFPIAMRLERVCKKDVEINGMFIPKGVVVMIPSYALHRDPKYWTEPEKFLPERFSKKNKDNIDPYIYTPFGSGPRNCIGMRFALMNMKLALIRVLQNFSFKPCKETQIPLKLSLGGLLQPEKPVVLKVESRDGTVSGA
# Method in brief: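 Proluciferin-to-luciferin conversion by CYP3A4, NADPH-regenerated, 1 h RT; luminescence read as RLU. Ketoconazole as control.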
# Potency means the concentration at half of the fitted maximal effect.
Compound,Potency [1],Potency [2],Potency [3],Potency [4],Potency [5],Potency [6],Potency [7],Potency [8],Potency [9],Potency [10]
FC(F)(F)c1ccc(Cl)cc1,inactive,inactive,inactive,inactive,inactive,inactive,inactive,inactive,–,–
O=C/C=C/c1ccccc1,inactive,inactive and 64 µM (active),inactive and 36 µM (active),inactive,inactive,inactive and 79.6 µM (active),inactive,inactive,inactive and 39.9 µM (active),–
Oc1c(Br)cc(Br)cc1Br,inactive,inactive,inactive,inactive,inactive,inactive,63.4 µM (active) and 39.9 µM (active) and inactive,inactive,35.7 µM (active) and 63.3 µM (active) and inactive,–
O=[N+]([O-])c1cc([As](=O)(O)O)ccc1O,inactive,inactive,inactive,inactive,inactive,inactive,inactive,inactive,inactive,inactive
N#Cc1cccc(C#N)c1,inactive,inactive,inactive,inactive,31.2 µM (active) and inactive,inactive,inactive,inactive,inactive,–
C=CC(=O)OCCCCCC(C)C,inactive,inactive,inactive,inactive,inactive,inactive,inactive,inactive,inactive,inactive
CC(=O)C1CCOC1=O (configuration not stated),inactive,inactive,inactive,inactive,inactive,inactive,inactive,inactive,inactive,–
CN(C)C(=O)Nc1cccc(C(F)(F)F)c1,inactive,inactive,inactive,inactive,inactive,inactive,inactive,inactive,2.88 µM (active) and 3.99 µM (active),–
Cc1cc(O)ccc1Cl,inactive,inactive,inactive,inactive,inactive,25.6 µM (active) and inactive,inactive,inactive,36.2 µM (active) and 44.8 µM (active) and 17.4 µM (active),inactive
O=[N+]([O-])c1ccc(Cl)cc1,inactive,inactive,inactive,inactive,inactive,inactive,inactive,inactive,inactive,–
Nc1cc(Cl)cc(Cl)c1,inactive,inactive,inactive,inactive,inactive,inactive,inactive,inactive,21.6 µM (active) and 28.3 µM (active),–
COP(=S)(OC)Oc1ccc(SC)c(C)c1,inactive,inactive,inactive,inactive,39.5 µM (active) and 39.9 µM (active),1.57 µM (active) and 710 nM (active) and 1.1 µM (active),7.02 µM (active) and 6.33 µM (active) and 6.92 µM (active),inactive,1.98 µM (active) and 2.24 µM (active) and 1.62 µM (active),–
Clc1cnc(Oc2ccc(Oc3ncc(Cl)cc3Cl)cc2)c(Cl)c1,inactive,inactive,inactive,inactive,inactive,inactive,inactive,19.5 µM (active),24.9 µM (active) and inactive,–
CNC(=O)O/N=C(\SC)C(=O)N(C)C,1.55 µM (active) and 1.42 µM (active),2.45 µM (active) and 2.82 µM (active),489 nM (active) and 632 nM (active),12.3 µM (active) and 20 µM (active),30.9 µM (active) and 28.2 µM (active),34.6 µM (active) and 28.2 µM (active),inactive,inactive,inactive,inactive
N#Cc1ccccn1,inactive,inactive,inactive,inactive,inactive,inactive and 71 µM (active),inactive,inactive,inactive,–
CN(C)C(=O)C(c1ccccc1)c1ccccc1,inactive,inactive,inactive,inactive,inactive,70.9 µM (active),62.3 µM (active),inactive,inactive,inactive
N#CN=C(N)N,inactive,inactive,inactive,inactive,inactive,inactive,inactive,inactive,inactive,inactive
CSc1nnc(C(C)(C)C)c(=O)n1N,inactive,inactive,inactive,inactive,31.4 µM (active),inactive,inactive,inactive,–,–

Compound,Potency [1],Potency [2],Potency [3],Potency [4],Potency [5],Potency [6],Potency [7],Potency [8],Potency [9],Potency [10]
Cl/C=C/Cl,inactive,inactive,inactive,inactive,inactive,inactive,inactive,inactive,inactive,–
C[C@]12CC[C@H](O)CC1=CC[C@@H]1[C@@H]2CC[C@]2(C)C(=O)CC[C@@H]12,inactive,inactive,inactive,inactive,inactive,79.7 µM (active) and 71 µM (active) and inactive,44.8 µM (active) and 31.7 µM (active) and 19.5 µM (active),–,inactive,–
O=C(O)C1C(C(=O)O)C2(Cl)C(Cl)=C(Cl)C1(Cl)C2(Cl)Cl (configuration not stated),inactive,inactive,inactive,inactive,inactive,inactive,inactive,inactive,inactive,inactive
OCc1ccco1,inactive,inactive,inactive,inactive,inactive,inactive,inactive and 44.8 µM (active),inactive,inactive,inactive
CCCOC(=O)c1ccccc1C(=O)OCCC,inactive,inactive,inactive,inactive,inactive,8.09 µM (active) and 8.94 µM (active),32.2 µM (active) and 35.6 µM (active),inactive,2.03 µM (active) and 3.17 µM (active),–
C/C=C/c1ccc2c(c1)OCO2,inactive,inactive,inactive,inactive,inactive,inactive and 79.6 µM (active),inactive,inactive,39.9 µM (active),inactive
Cc1cccc(N)c1,inactive,inactive,inactive,inactive,31.8 µM (active) and inactive,7.99 µM (active) and 45.1 µM (active) and 39.9 µM (active),8.96 µM (active) and 35.6 µM (active),inactive,31.8 µM (active) and inactive and 31.7 µM (active),3.18 µM (active) and inactive
COC(=O)Nc1cccc(OC(=O)Nc2cccc(C)c2)c1,inactive,inactive,inactive,inactive,inactive,35.6 µM (active),inactive,inactive,7.1 µM (active) and 17.8 µM (active),inactive
CN(C)NC(=O)CCC(=O)O,inactive,inactive,inactive,inactive,inactive,inactive,inactive,inactive,inactive,inactive
CCSC(=O)N1CCCCCC1,inactive,inactive,inactive,inactive,30.8 µM (active) and inactive,34.6 µM (active),38.8 µM (active) and inactive,inactive,inactive,–
[N-]=[N+]=CC(=O)OC[C@H](N)C(=O)O,inactive,inactive,inactive,inactive,inactive and 30.9 µM (active),inactive,inactive,inactive,inactive,inactive
CC(=O)/C=C/c1ccccc1,inactive,inactive,inactive,inactive,inactive and 35.6 µM (active),78.2 µM (active),inactive,inactive,31.7 µM (active) and 39.9 µM (active),–
c1ccc2c(c1)CCCC2,inactive,–,inactive,inactive,7.25 µM (active) and inactive,inactive,inactive,inactive,inactive,inactive
OC[C@@H](O)[C@H]1O[C@@H]2O[C@H](C(Cl)(Cl)Cl)O[C@@H]2[C@H]1O,inactive,–,inactive,inactive,inactive,35.5 µM (active) and inactive,inactive,inactive,inactive,–
OCC(O)CCl (configuration not stated),inactive,inactive,inactive,inactive,inactive,79.6 µM (active) and inactive,inactive,inactive,–,inactive
CCOP(=S)(OCC)Oc1cc(C)nc(C(C)C)n1,31.9 µM (active) and 71 µM (active) and inactive,–,35.8 µM (active) and 56.4 µM (active),inactive and 8.71 µM (active),inactive,56.7 µM (active) and 502 nM (active) and 692 nM (active),35.8 µM (active) and 2.83 µM (active) and 2.45 µM (active),inactive,6.33 µM (active) and 4.07 µM (active),–
CNc1cnn(-c2cccc(C(F)(F)F)c2)c(=O)c1Cl,inactive,inactive,inactive,inactive,inactive,6.85 µM (active) and 31.7 µM (active),–,inactive,5.44 µM (active) and 10 µM (active),34.3 µM (active)
C=C(C)C(=O)OCC(CC)CCCC (configuration not stated),inactive,–,inactive,inactive,inactive,40.7 µM (active) and inactive,inactive,inactive,inactive,inactive
